Test results as given in PubChem BioAssay (EPA / NIEHS).
Activity calls are given as the source filed them. The calls were made as follows: active = hit-call score of the fitted dose curve at least 0.9, where 1 is the maximum; inactive = score below 0.9.

How the values were obtained:
Conditions in all cases: mRNA level, 48 h; actives raise or lower the signal
[1] = read-out: Potassium channel subfamily K member 1 (KCNK1), KCNK1 (gene 3775); experiment: LTEA_HepaRG_KCNK1: Life Technologies and Expression Analysis (LTEA) Assay for Potassium channel subfamily K member 1 (KCNK1) using HepaRG (AID 2283511)
How it was run: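 KCNK1 transcript measured by TaqMan qRT-PCR against three housekeeping genes, after HepaRG cells were treated 48 h with eight half-log concentrations (top 100 uM, 0.5% DMSO). Curves fitted bidirectionally relative to vehicle.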

[2] = read-out: Keratin 19 (KRT19), KRT19 (gene 3880); experiment: LTEA_HepaRG_KRT19: Life Technologies and Expression Analysis (LTEA) Assay for Keratin 19 (KRT19) using HepaRG (AID 2283512)
How it was run: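 KRT19 transcript levels, measured by Fluidigm qRT-PCR against three housekeeping genes, are fitted for gain or loss of signal relative to DMSO. Human HepaRG cells receive test chemicals (top 100 uM, half-log steps, 0.5% DMSO) for 48 hours.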

[3] = read-out: JUN Transcription Factor, JUN (gene 3725); experiment: LTEA_HepaRG_JUN: Life Technologies and Expression Analysis (LTEA) Assay for JUN Transcription Factor using HepaRG (AID 2283513)
How it was run: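 Read-out is JUN transcript level by TaqMan qRT-PCR, normalized to ACTB, GAPDH and POLR2A, after 48 h chemical treatment of HepaRG cells. Concentration-response spanned eight half-log points up to 100 uM in 0.5% DMSO.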

[4] = read-out: Lipase C (LIPC), LIPC (gene 3990); experiment: LTEA_HepaRG_LIPC: Life Technologies and Expression Analysis (LTEA) Assay for Lipase C (LIPC) using HepaRG (AID 2283514)
How it was run: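 LIPC expression was quantified by qRT-PCR against three housekeeping genes (ACTB, GAPDH, POLR2A). Differentiated human HepaRG cells received eight half-log doses (top 100 uM, 0.5% DMSO) in duplicate for 48 h; fitting bidirectional relative to DMSO.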

[5] = read-out: Lipoprotein lipase (LPL), LPL (gene 4023); experiment: LTEA_HepaRG_LPL: Life Technologies and Expression Analysis (LTEA) Assay for Lipoprotein lipase (LPL) using HepaRG (AID 2283515)
How it was run: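 LPL transcript levels quantified by TaqMan qRT-PCR against three housekeeping genes after 48 h chemical treatment of HepaRG cells. Eight-point half-log series from 100 uM in 0.5% DMSO, tested in duplicate; bidirectional fitting versus vehicle.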

[6] = read-out: MicroRNA 122 (MIR122), gene 406906; experiment: LTEA_HepaRG_MIR122: Life Technologies and Expression Analysis (LTEA) Assay for MicroRNA 122 (MIR122) using HepaRG (AID 2283516); also: the transcript read is the microRNA miR-122
How it was run: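 Human liver HepaRG cultures receive test chemicals for 48 h at eight half-log concentrations from 100 uM. Expression is quantified by qRT-PCR with ACTB/GAPDH/POLR2A normalization and fitted bidirectionally against 0.5% DMSO.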

[7] = read-out: matrix metalloproteinase-10 (MMP10), MMP10 (gene 4319); experiment: LTEA_HepaRG_MMP10: Life Technologies and Expression Analysis (LTEA) Assay for matrix metalloproteinase-10 (MMP10) using HepaRG (AID 2283517)
How it was run: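 Expression measured by TaqMan qRT-PCR with ACTB/GAPDH/POLR2A normalisation after 48 h chemical exposure of HepaRG cells. Eight half-log concentrations, top 100 uM, 0.5% DMSO vehicle, duplicates; gain or loss fitted against vehicle.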

MYC, MYC (gene 4609) = experiment: LTEA_HepaRG_MYC: Life Technologies and Expression Analysis (LTEA) Assay for MYC using HepaRG (AID 2283518)
How it was run: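 HepaRG, ~100,000 cells/well, collagen I; 48 h plating; serum-free induction medium; 48 h dosing, duplicate, 100 uM top, half-log, 0.5% DMSO; total RNA → qRT-PCR MYC; gain/loss fit vs DMSO.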

[8] = read-out: matrix metalloproteinase-3 (MMP3), MMP3 (gene 4314); experiment: LTEA_HepaRG_MMP3: Life Technologies and Expression Analysis (LTEA) Assay for matrix metalloproteinase-3 (MMP3) using HepaRG (AID 2283519)
How it was run: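 Fluidigm-based TaqMan qRT-PCR, normalized to ACTB, GAPDH and POLR2A and fitted bidirectionally versus 0.5% DMSO, measured transcript levels. Treatment: duplicate 48 h exposures of HepaRG cells, ~100,000/well, to eight half-log concentrations topping at 100 uM.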

[9] = read-out: Paternally Expressed 10 (PEG10), PEG10 (gene 23089); experiment: LTEA_HepaRG_PEG10: Life Technologies and Expression Analysis (LTEA) Assay for Paternally Expressed 10 (PEG10) using HepaRG (AID 2283520);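 as to AC50: PEG10 transcript by qRT-PCR normalised to ACTB GAPDH and POLR2A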
How it was run: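 Human HepaRG cultures are dosed for 48 h across an eight-point half-log series starting at 100 uM, with 0.5% DMSO as vehicle and baseline. Gain or loss of PEG10 transcript is measured by qRT-PCR and fitted in both directions.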

[10] = read-out: Nuclear factor NF-kappa-B p105 subunit (Homo sapiens) (UniProt P19838); experiment: LTEA_HepaRG_NFKB1: Life Technologies and Expression Analysis (LTEA) Assay for Nuclear Factor Kappa B Subunit 1 (NFKB1) using HepaRG (AID 2283521)
How it was run: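 HepaRG, 48 h exposure; 8-pt half-log series from 100 uM in 0.5% DMSO; duplicates. Readout: NFKB1 mRNA by qRT-PCR (Fluidigm arrays), housekeeping-normalized. Gain/loss fit vs DMSO baseline.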

[11] = read-out: Protein phosphatase 2A (PPP2R4), PTPA (gene 5524); experiment: LTEA_HepaRG_PPP2R4: Life Technologies and Expression Analysis (LTEA) Assay for Protein phosphatase 2A (PPP2R4) using HepaRG (AID 2283522)
How it was run: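 Cells were plated, cultured 48 h, switched to serum-free induction medium, then dosed for 48 h (8 points, max 100 uM, 0.5% DMSO). RNA was isolated and PPP2R4 expression measured by TaqMan qRT-PCR.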

[12] = read-out: solute carrier (SLC22A1), SLC22A1 (gene 6580); experiment: LTEA_HepaRG_SLC22A1: Life Technologies and Expression Analysis (LTEA) Assay for solute carrier (SLC22A1) using HepaRG (AID 2283524);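 as to AC50: differentiated human HepaRG liver cells in serum-free induction medium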
How it was run: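 Transcript level of SLC22A1 quantified by qRT-PCR (normalized to three housekeeping genes) after 48 h chemical exposure of HepaRG cells, eight concentrations up to 100 µM, half-log steps, 0.5% DMSO vehicle. Gain or loss relative to DMSO fitted bidirectionally.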

[13] = read-out: Pyruvate Dehydrogenase Kinase 4 (PDK4), PDK4 (gene 5166); experiment: LTEA_HepaRG_PDK4: Life Technologies and Expression Analysis (LTEA) Assay for Pyruvate Dehydrogenase Kinase 4 (PDK4) using HepaRG (AID 2283525)
How it was run: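 Readout is qRT-PCR of PDK4 transcript, normalized to three housekeeping genes, with bidirectional fitting against 0.5% DMSO vehicle. Differentiated HepaRG cells were treated 48 h in serum-free induction medium, duplicate wells, eight-point half-log series topping at 100 uM.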

[14] = read-out: NAD(P)H dehydrogenase [quinone] 1 (NQO1), NQO1 (gene 1728); experiment: LTEA_HepaRG_NQO1: Life Technologies and Expression Analysis (LTEA) Assay for NAD(P)H dehydrogenase [quinone] 1 (NQO1) using HepaRG (AID 2283526)
How it was run: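 Transcript induction or suppression is quantified by qRT-PCR in human HepaRG liver cells dosed for 48 hours. Eight half-log concentrations topping at 100 uM are used, with 0.5% DMSO as vehicle and baseline.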

[15] = read-out: Nuclear factor erythroid 2-related factor 2 (Homo sapiens) (UniProt Q16236); experiment: LTEA_HepaRG_NFE2L2: Life Technologies and Expression Analysis (LTEA) Assay for Nuclear factor erythroid 2-related factor 2 (NFE2L2) Transcription Factor using HepaRG (AID 2283527)
How it was run: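 NFE2L2 transcript level was read by qRT-PCR (housekeeping ACTB/GAPDH/POLR2A normalisation) after 48 h chemical treatment of HepaRG in serum-free induction medium. Duplicate 8-point half-log curves, top 100 uM, 0.5% DMSO vehicle; up- or down-regulation fitted against vehicle.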

[16] = read-out: succinate dehydrogenase complex iron sulfur subunit B (SDHB), SDHB (gene 6390); experiment: LTEA_HepaRG_SDHB: Life Technologies and Expression Analysis (LTEA) Assay for succinate dehydrogenase complex iron sulfur subunit B (SDHB) using HepaRG (AID 2283528)
How it was run: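 Readout is SDHB transcript level by qRT-PCR, normalised to three housekeeping genes and fitted bidirectionally against 0.5% DMSO vehicle. Human HepaRG cells were treated for 48 h at up to 100 uM.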

[17] = read-out: Signal transducer and activator of transcription 3 (Homo sapiens) (UniProt P40763); experiment: LTEA_HepaRG_STAT3: Life Technologies and Expression Analysis (LTEA) Assay for Signal transducer and activator of transcription (STAT3) using HepaRG (AID 2283529)
How it was run: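 STAT3 transcript quantified by qRT-PCR against three housekeeping genes (ACTB, GAPDH, POLR2A), fitted both directions relative to DMSO. HepaRG cultures exposed 48 h to eight half-log concentrations, top 100 uM, 0.5% DMSO, serum-free induction medium.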

[18] = read-out: solute carrier (SLCO1B1), SLCO1B1 (gene 10599); experiment: LTEA_HepaRG_SLCO1B1: Life Technologies and Expression Analysis (LTEA) Assay for solute carrier (SLCO1B1) using HepaRG (AID 2283530)
How it was run: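 HepaRG, serum-free induction medium, 48 h dosing, 8-pt half-log from 100 uM, 0.5% DMSO vehicle, duplicates. Readout: SLCO1B1 mRNA, qRT-PCR, ACTB/GAPDH/POLR2A normalization; up or down fit vs DMSO.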

[19] = read-out: Phosphatase and tensin (PTEN), PTEN (gene 5728); experiment: LTEA_HepaRG_PTEN: Life Technologies and Expression Analysis (LTEA) Assay for Phosphatase and tensin (PTEN) using HepaRG (AID 2283523)
How it was run: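 Read-out: TaqMan qRT-PCR of PTEN transcript, normalized to three housekeeping genes, fitted in both directions against 0.5% DMSO. Differentiated human HepaRG cultures received chemicals for 48 h, eight-point half-log series topping at 100 uM.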

Measured: AC50

Sequence of Signal transducer and activator of transcription 3 (Homo sapiens) (P40763 whole entry, looked up): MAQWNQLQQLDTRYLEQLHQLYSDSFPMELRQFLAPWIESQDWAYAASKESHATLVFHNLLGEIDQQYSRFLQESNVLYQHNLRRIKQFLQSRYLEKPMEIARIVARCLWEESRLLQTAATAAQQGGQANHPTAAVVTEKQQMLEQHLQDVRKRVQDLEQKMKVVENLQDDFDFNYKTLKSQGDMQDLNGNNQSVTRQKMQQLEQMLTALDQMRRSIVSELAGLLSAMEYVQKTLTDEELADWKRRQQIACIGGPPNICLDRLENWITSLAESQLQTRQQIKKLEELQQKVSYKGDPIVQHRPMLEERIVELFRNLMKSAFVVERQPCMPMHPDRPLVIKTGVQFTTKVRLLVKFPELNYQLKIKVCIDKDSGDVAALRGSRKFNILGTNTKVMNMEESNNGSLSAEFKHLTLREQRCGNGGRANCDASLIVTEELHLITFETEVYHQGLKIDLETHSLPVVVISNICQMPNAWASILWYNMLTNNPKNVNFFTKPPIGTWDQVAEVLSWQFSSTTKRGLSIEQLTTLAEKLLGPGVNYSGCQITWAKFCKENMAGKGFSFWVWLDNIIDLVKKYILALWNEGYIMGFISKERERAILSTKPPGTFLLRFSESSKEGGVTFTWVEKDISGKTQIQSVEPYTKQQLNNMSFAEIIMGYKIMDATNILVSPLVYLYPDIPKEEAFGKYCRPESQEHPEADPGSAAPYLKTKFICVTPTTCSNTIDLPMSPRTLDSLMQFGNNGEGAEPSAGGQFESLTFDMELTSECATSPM
Sequence of Nuclear factor NF-kappa-B p105 subunit (Homo sapiens) (P19838 whole entry, looked up): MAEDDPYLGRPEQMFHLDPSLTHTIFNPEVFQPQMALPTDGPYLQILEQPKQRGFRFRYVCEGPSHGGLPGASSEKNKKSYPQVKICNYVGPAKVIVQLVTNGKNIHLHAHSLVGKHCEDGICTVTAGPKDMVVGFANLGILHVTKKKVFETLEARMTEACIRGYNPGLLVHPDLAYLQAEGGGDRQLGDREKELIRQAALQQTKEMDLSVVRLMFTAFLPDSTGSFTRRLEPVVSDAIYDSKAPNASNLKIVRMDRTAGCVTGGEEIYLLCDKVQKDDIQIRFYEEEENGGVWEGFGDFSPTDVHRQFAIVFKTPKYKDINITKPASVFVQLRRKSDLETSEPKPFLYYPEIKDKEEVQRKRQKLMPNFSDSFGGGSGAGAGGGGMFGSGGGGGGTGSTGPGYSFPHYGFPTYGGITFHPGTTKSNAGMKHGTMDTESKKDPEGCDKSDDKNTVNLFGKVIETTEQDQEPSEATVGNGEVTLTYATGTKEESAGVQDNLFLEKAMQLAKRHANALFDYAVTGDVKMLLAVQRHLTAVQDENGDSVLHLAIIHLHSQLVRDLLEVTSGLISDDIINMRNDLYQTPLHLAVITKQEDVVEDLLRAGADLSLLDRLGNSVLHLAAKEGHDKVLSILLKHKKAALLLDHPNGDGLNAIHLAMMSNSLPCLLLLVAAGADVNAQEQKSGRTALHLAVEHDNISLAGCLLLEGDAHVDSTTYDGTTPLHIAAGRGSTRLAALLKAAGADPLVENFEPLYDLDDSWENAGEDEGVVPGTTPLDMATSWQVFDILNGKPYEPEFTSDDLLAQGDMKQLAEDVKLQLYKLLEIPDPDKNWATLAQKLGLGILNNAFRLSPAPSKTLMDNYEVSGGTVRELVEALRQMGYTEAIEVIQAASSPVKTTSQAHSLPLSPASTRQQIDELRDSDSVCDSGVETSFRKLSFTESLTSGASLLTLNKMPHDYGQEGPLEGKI
Sequence of Nuclear factor erythroid 2-related factor 2 (Homo sapiens) (Q16236 whole entry, looked up): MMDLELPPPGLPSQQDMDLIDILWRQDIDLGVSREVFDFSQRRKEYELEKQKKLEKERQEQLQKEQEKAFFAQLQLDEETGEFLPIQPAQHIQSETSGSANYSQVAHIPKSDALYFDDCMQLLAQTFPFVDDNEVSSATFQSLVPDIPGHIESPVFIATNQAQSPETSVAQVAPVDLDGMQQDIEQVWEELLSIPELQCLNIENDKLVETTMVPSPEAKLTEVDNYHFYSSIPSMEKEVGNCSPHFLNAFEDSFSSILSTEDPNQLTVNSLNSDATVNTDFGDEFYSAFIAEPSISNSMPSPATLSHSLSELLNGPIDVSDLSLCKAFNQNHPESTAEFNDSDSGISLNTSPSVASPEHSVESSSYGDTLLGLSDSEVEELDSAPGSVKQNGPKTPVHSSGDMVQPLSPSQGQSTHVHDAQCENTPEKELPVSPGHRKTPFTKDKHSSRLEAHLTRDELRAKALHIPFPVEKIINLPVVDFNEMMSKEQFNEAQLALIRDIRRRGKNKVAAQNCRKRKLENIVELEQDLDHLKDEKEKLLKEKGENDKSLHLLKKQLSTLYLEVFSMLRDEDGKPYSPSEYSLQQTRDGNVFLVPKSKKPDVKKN

CCc1cc(SCc2sc(-c3ccc(C(F)(F)F)cc3)nc2CN2CCN(c3ccc(OC)cc3)CC2)ccc1OCC(=O)O
active: [1] 9.11 µM | [2] 94 µM | [3] 88.8 µM | [4] 7.95 µM | [5] 27.9 µM | [6] 93.4 µM | [7] 7.31 µM | MYC, MYC (gene 4609) 7.43 µM | [9] 93.6 µM | [10] 91 µM | [11] 22.4 µM | [12] 8.47 µM | [13] 92.2 µM | [14] 8.39 µM | [15] 91.8 µM | [16] 93.7 µM | [17] 93.3 µM | [18] 7.63 µM
inactive: [8]

O=C(O)c1cccc(N(Cc2cccnc2)c2ccc(OC(F)F)c(OC(F)F)c2)c1
active: [2] 24.6 µM | [7] 91.7 µM | [8] 80.4 µM | [9] 50 µM | [10] 0.576 µM | [13] 50 µM
not listed: [15] | [17]
inactive: all other assays above

O=C(O)CCN(C1(C(=O)NO)CCCC1)S(=O)(=O)c1ccc(Oc2ccc(F)cc2)cc1
not listed: [14] | [15]
inactive: all other assays above

CCn1nc(Cc2ccccc2)cc1C1CCN(C[C@H]2C[C@H](N(C)[C@@H](C(=O)O)C(C)C)C[C@@H]2c2cccc(F)c2)CC1
active: [2] 34.9 µM | [5] 50 µM | [12] 12.4 µM
not listed: [15]
inactive: all other assays above

CCOCCOCCOCCO
not listed: [14]
inactive: all other assays above

COCCOCCOCCOC
not listed: [15] | [19]
inactive: all other assays above
